Laboratory results as given in PubChem BioAssay AID881 (National Center for Advancing Translational Sciences (NCATS), 2007).
Hit rate of the full screen: of about 110,000 compounds, about 610 (0.55%) were called active. Roughly 3% stayed inconclusive and do not appear here. What follows is part of a selection rich in actives, with near analogues and random picks from the rest. A number with no mark means an inactive call. Calls come from the whole dose curve; as a rule, active = well fitted inhibition curve with a large enough effect; inconclusive = small, poorly fitted or top-dose-only effect; inactive = no such curve, though single readings can be large or run the other way.
% is set by controls: 0 for no effect and ±100 for the full control effect; potency is the fitted concentration of half-maximal effect.
Note: nearly all actives have a fitted effect of over 60% in size.

These compounds were tested against Polyunsaturated fatty acid lipoxygenase ALOX15B (Homo sapiens) (UniProt O15296) (assay: qHTS Assay for Inhibitors of 15-hLO-2 (15-human lipoxygenase 2)). Details: purified 15hLO-2, xylenol orange hydroperoxide absorbance; series mostly up to 57.1 µM; activity change, negative = inhibition: at the top concentration.
Polyunsaturated fatty acid lipoxygenase ALOX15B (Homo sapiens), sequence (O15296 whole entry, looked up): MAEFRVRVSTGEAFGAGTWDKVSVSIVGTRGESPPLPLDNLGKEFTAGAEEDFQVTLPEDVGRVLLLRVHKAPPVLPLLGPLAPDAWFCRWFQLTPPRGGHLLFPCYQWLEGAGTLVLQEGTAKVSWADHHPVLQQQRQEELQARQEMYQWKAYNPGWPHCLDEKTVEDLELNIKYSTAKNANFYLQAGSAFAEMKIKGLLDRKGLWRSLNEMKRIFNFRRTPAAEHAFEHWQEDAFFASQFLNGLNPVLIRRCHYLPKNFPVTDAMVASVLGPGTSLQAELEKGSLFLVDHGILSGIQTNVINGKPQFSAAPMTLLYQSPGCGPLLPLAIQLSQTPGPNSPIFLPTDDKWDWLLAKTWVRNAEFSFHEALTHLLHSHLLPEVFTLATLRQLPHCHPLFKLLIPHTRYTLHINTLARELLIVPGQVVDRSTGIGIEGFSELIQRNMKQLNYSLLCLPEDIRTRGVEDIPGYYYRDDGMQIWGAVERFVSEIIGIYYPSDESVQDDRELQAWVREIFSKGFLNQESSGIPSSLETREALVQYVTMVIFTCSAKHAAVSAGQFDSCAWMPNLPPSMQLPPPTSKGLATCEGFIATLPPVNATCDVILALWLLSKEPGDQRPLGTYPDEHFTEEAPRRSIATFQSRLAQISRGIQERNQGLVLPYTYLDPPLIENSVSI
Procedure, shortened: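 Purified human 15hLO-2 (50 nM) preincubated 15 min with compound, then 45 uM arachidonic acid for 90 min at RT in 25 mM Hepes pH 7.5, 0.01% Triton X-100. Hydroperoxide detected by Fe-xylenol orange; 573/405 nm absorbance ratio.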
`CC(=O)c1ccc2c(ccc3ccccc32)c1` was tested, and the “activity change, negative = inhibition” value was -0.686%.
With `COc1ccc([N+](=O)[O-])cc1N(CC(O)Cn1nnc2ccccc21)S(=O)(=O)c1ccc(C)cc1` (stereo not given) the “activity change, negative = inhibition” value was -1.66%.
`CCCc1cc(=O)[nH]c(SCC(=O)c2cc(C)n(CCC)c2C)n1` was tested, and the “activity change, negative = inhibition” value was -8.86%.
With `O=C(NCc1ccco1)C1(c2ccc(Cl)cc2)CCCC1` the “activity change, negative = inhibition” value was -3.03%.
In the case of `COc1ccc(C)cc1NC(=O)CCS(=O)(=O)c1cccc2nonc12`, the “activity change, negative = inhibition” value is reported as -1.24%.
For `Cc1ccc(CNC(=O)CCNS(=O)(=O)c2cccc3nonc23)cc1`, the “activity change, negative = inhibition” value was -1.56%.
With `CCCNC(=O)NCc1ccc(N2CCCC2=O)cc1` the “activity change, negative = inhibition” value was -2.71%.
`Cc1ccc(CC2(O)CCN(CCOc3ccc(O)cc3)CC2)cc1` was tested, and the activity change, negative = inhibition was 15.1% [at 0.0915 µM].
With `Cc1cccc(-n2cnc(C(=O)Nc3cccnc3)c2)n1` the “activity change, negative = inhibition” value was 3.31%.
`COc1cc(OC)c2c(c1)OC(=O)CC2c1cc(OC)c(OC)c(OC)c1` (stereo not given) gave an activity change, negative = inhibition of -2.71% [at 0.0915 µM].
`COc1ccc(Nc2nc(-c3ccccc3)cs2)cc1` was tested, and the “activity change, negative = inhibition” value was -0.853%.
For `COc1ccc(-c2nnc(SC(C)C#N)o2)cc1` (stereo not given), the “activity change, negative = inhibition” value was 0.86%.
For `Cn1c(SCC(=O)NC2CCCCC2)nnc1-c1cc2ccccc2o1`, the “activity change, negative = inhibition” value was 6.06%.
For `C=CCNC(=S)NNc1ncnc2sc3c(c12)CC(C)(C)OC3`, the “activity change, negative = inhibition” value was -29%.
`COC(=O)CSc1snnc1-c1ccc(Cl)c(Cl)c1` was tested, and the “activity change, negative = inhibition” value was 2.53%.
For `CCN(CC)CCn1c(=S)[nH]c2ncccc2c1=O`, the “activity change, negative = inhibition” value was 1.31%.
In the case of `C#CCN(N(C)c1ncc(C(F)(F)F)cc1Cl)S(=O)(=O)c1ccc2ccccc2c1`, the “activity change, negative = inhibition” value is reported as -5.59%.
`COc1ccc(CN2CCCCC2C)cc1OC` (stereo not given) was tested, and the “activity change, negative = inhibition” value was -1.37%.
`Cc1ccc(-c2cc(=O)c3ccc(Cl)cc3[nH]2)cc1` gave an activity change, negative = inhibition of -2.63% [at 0.0915 µM].
In the case of `Cn1nc(-c2ccccc2)c(-c2nc(-c3ccc(Cl)cc3)no2)c1Cl`, the “activity change, negative = inhibition” value is reported as -4.91%.
With `CC(C)(CNC(=O)c1cc(=O)[nH]c2ccccc12)N1CCOCC1` the “activity change, negative = inhibition” value was 4.69%.
For `COc1ccc(-c2cc3nc(C)c(CCC(=O)NC(C)CCc4ccco4)c(C)n3n2)c(OC)c1` (stereo not given), the “activity change, negative = inhibition” value was 13.3%.
`O=C(O)CCC(=O)O` was tested, and the activity change, negative = inhibition was 15.2% [at 0.0915 µM].
In the case of `Oc1ccc(O)c2c(O)cccc12`, the Potency is reported as 12.6 µM (active).
With `COc1ccc(Oc2c(Cl)cnn(-c3ccccc3)c2=O)cc1` the “activity change, negative = inhibition” value was -7.51%.
For `COc1cc(OC)cc(C(=O)NC(=S)N2CCN(c3ccc(C(F)(F)F)cc3[N+](=O)[O-])CC2)c1`, the “activity change, negative = inhibition” value was -13%.
`CCCC1NC(=O)NC(C)=C1C(=O)OCC` (stereo not given) was tested, and the “activity change, negative = inhibition” value was -5.77%.
In the case of `CS(=O)(=O)N(CC(=O)Nc1ccc(F)cc1F)c1cccc([N+](=O)[O-])c1`, the “activity change, negative = inhibition” value is reported as -23%.
In the case of `Cc1cnc(NC(=O)CSc2nnc(C)s2)s1`, the “activity change, negative = inhibition” value is reported as -2.24%.
With `O=C(Nc1nnc(C2CC2)s1)c1ccccn1` the “activity change, negative = inhibition” value was 28.8%.
